Screening data deposited in PubChem by several laboratories.
Platelet DG rel = platelet dense granule release activity. human platelet-rich plasma, SFLLRN dense granule ATP release, luminescence. AID 1663. 300,000 compounds, 0.22% hits. inhibition, %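 (compounds screened at 7.5 µM in platelet-rich plasma)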;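 active = mean replicate score, as percent of positive control, at or above 50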
HIF act = HIF pathway transcriptional activation. U2OS HRE-luciferase reporter, luminescence; normalized: DMSO 0%, desferrioxamine 100%. activation, % at 7.5 µM (by protocol). 300,000 compounds, 0.32% hits. AID 1910;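 active = mean activation of at least 10% of the iron chelator positive control signal, with at least half of replicates also reaching 10%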
NTR1 ag = agonists of human neurotensin receptor NTR1; NTR1-U2OS beta-arrestin-GFP spot imaging, agonist mode; activation, % at 20 µM; 330,000 compounds, 0.17% hits; AID 493036;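 active = activation at or above 40% of the spot to cytoplasm intensity ratio, with at least 20 cells analyzed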;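 note: 0% = DMSO without peptide and 100% = 100 nM NTR1 peptide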
Target sequence (P30989 whole entry, looked up): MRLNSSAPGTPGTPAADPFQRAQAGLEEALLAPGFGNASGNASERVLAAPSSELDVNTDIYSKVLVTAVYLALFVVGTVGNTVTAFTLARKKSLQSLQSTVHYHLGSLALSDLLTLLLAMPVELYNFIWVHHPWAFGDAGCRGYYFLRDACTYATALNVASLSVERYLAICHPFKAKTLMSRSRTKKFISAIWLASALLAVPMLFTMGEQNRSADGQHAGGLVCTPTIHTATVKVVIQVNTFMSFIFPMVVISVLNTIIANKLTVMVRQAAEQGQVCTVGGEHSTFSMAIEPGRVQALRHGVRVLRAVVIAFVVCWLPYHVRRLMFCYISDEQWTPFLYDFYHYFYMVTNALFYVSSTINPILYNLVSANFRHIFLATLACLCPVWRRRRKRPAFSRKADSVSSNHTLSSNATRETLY
An asterisk follows results filed as active; . = no result given. This is a sample that favours compounds with a hit; in the whole collection about 0.63% have one here.

SMILES	Platelet DG rel	HIF act	NTR1 ag
CC(C(=O)NC(C)(C)C)N(C(=O)CS(=O)CC(=O)Nc1ccc(F)cc1)c1ccccc1F (stereo not given)	9	-2	1
COc1cc(/C=N/Nc2nncn2/N=C/c2ccc(O)c(OC)c2)ccc1O	56*	1	0
O=C(C[n+]1cc(Br)cc2ccccc21)c1ccccc1	10	-1	-1
CCOC(=O)/C(C#N)=C/C=C1\C=Cc2ccccc2N1CC	23	18*	2
COc1cc2c(cc1OC)-c1cc(N3CCCCCC3)nc(=O)n1CC2	54*	.	-1
COc1ccc(Cl)cc1C(Nc1cccnc1)c1ccc2cccnc2c1O (stereo not given)	-4	8	6
O=C(COC(=O)c1cccc(O)c1)Nc1nnc(-c2ccccc2)o1	-10	0	-1
COc1cc2nc(SCc3ccc(C(F)(F)F)cc3)n(Cc3cccs3)c(=N)c2cc1OC	8	0	5
CC(NC(=O)c1cccnc1)C(=O)N1CCCCC1 (stereo not given)	-7	0	0
Cc1ccc(-c2ccccc2)n1-c1ccc(C(=O)O)cc1	-1	1	0
O=C(NCCc1csc(-c2cccc(F)c2)n1)c1ccco1	7	16*	0
COc1ccc(OC)c(/C=N/NC(=O)c2[nH]ncc2Br)c1	10	1	0
CCOC(=O)C1CCN(c2ncnc3cc(OC)c(OC)cc23)CC1	58*	-2	1
Oc1cccc(/C=N/c2c(-c3ccco3)nc3ccccn23)c1	12	18*	4
COc1ccccc1N1CCN(Cc2ccc(O)c3ncccc23)CC1	11	27*	8
c1ccc(-n2nnnc2Sc2ncnc3sc4c(c23)CCCC4)cc1	-15	0	13
CCc1cc2c(=O)[nH]c(N3CCCC3)nc2s1	3	2	6
COc1cc2c(cc1OC)C(c1ccc(-c3ccc(Cl)cc3Cl)o1)=NCC2	-1	-1	9
Cc1cc(C)n(-c2ccc(C(=O)NCc3cccs3)cc2)n1	6	1	-4
Cc1ccc(-c2nnc(SCC(=O)N/N=C/c3ccccc3C(=O)O)n2-c2ccc(C)cc2)cc1	6	-1	0
CCOC(=O)c1cc(-c2ccc(/C=N\n3cnnc3)o2)ccc1Cl	-1	0	3
COc1ccc(/C=N/NC(=O)c2ccc(Br)cc2)c(OC)c1	-4	0	2
O=C(N/N=C/c1cc(Br)cc(Cl)c1O)c1ccc2c(c1)OCO2	-9	19*	2
Cc1ccc2c(C)nc(Nc3nc(CSc4nc5ccccc5[nH]4)cc(=O)[nH]3)nc2c1	-3	-1	1
CCn1cc(C(=O)O)c(=O)c2cc(F)c(N3CCN(C(=S)NC(=O)c4cc(OC)cc(OC)c4)CC3)cc21	2	0	0
SMILES	Platelet DG rel	HIF act	NTR1 ag
Cc1csc(NC(=O)Cc2nn(C)c(=O)c3ccccc23)n1	-14	0	3
O=C(Nc1ccc(N2CCCCCC2)cc1)c1ccccc1Cl	0	8	5
CCOc1cccc(-c2c(C(=O)N/N=C/c3ccc(Br)cc3)nnn2-c2nonc2N)c1	15	10*	21
CC(C)NC(=O)COC(=O)c1ccc(Cl)c(S(N)(=O)=O)c1	3	0	-1
O=C(NCCSc1c[nH]c2ccccc12)c1ccco1	7	1	1
Cc1ccc(CN2CCN(/N=C/c3cc(Br)ccc3O)CC2)cc1	4	0	7
CCc1ccc(NC(=O)c2ccc3c(=O)n4c(nc3c2)CCCCC4)cc1	4	1	10
Cc1noc(C)c1COC(=O)C1CC(O)CN1S(=O)(=O)c1ccc(Cl)cc1 (stereo not given)	9	61*	-1
COc1cccc(/C=N/NC(=O)c2cc3c(OC)ccc(OC)c3[nH]2)c1O	4	-11	0
Cc1ccc(NC(=O)c2cc(S(=O)(=O)N3CCOCC3)cn2C)c(C)c1	41	0	2
Cn1nc(-c2ccccn2)nc2c(=O)n(C)c(=O)nc1-2	148*	-4	0
O=C(CCC(=O)Nc1ccc(F)cc1)N/N=C/c1ccccc1O	-5	4	1
CCCCSc1ccc2nc(-c3ccc(C#N)cc3)cn2c1	-2	2	7
c1ccc2nc(-c3ccncc3)ccc2c1	3	1	-1
Cc1cc(F)ccc1S(=O)(=O)Nc1ccccc1C(=O)Nc1ncn[nH]1	2	0	4
Oc1c(N=Nc2ccccn2)ccc2ccccc12	42	34*	1
O=C(Nc1nc2ccccc2[nH]1)c1ccc(F)cc1	10	-2	-2
O=C(NCc1ccco1)c1cc2ccc(O)cc2oc1=O	70*	0	-1
O=c1c2ccccc2nc2n1C(CSc1ccc(F)cc1)CS2 (stereo not given)	-18	0	-1
O=C1CCCC2=C1C(Cc1ccccc1)C1=C(CCCC1=O)O2	-2	351*	0
CCOC(=O)CNC(=O)CSc1nnc(Cn2cnc3ccccc32)n1C	-2	12*	-1
c1cncc(CNc2ncnc3ccc(-c4ccoc4)cc23)c1	.	.	0
O=C(CN1CCCCC1)Nc1nc(-c2ccccc2)cs1	2	2	2
CCOc1cc(/C=N/NC(=O)C(=O)N/N=C/c2ccc(O)c(OCC)c2)ccc1O	2	-14	0
O=C(NCc1ccc2c(c1)OCO2)C1CCC(CNS(=O)(=O)c2ccccc2)CC1 (stereo not given)	61*	0	1
SMILES	Platelet DG rel	HIF act	NTR1 ag
O=C(c1ccc(Br)cc1)c1cc2ccc(O)cc2oc1=O	7	-20	1
CCN(CC)C1CCN(C(=O)CCc2nnc(CCCCc3ccccc3)o2)C1 (stereo not given)	4	0	0
CCOc1cccc(-c2c(C(=O)N/N=C/c3cccnc3)nnn2-c2nonc2N)c1	2	0	2
Cc1nnsc1C(=O)N/N=C/c1c(F)cccc1Cl	1	0	1
COc1ccc(NC(=O)CCS(=O)(=O)c2ccc3c(c2)CCN3C(C)=O)cc1	-15	10*	0
Cn1cccc1-c1cc(C(=O)N/N=C/c2ccccc2Cl)[nH]n1	-6	0	-1
O=C1/C(=C/c2cccnc2)Oc2cc(OS(=O)(=O)c3ccc(F)cc3)ccc21	-7	0	31
COc1ccc(CC(=O)Nc2nnc(C(C)C)s2)cc1	-13	1	.
Cc1ccc(C(C[N+](=O)[O-])n2nc(C)cc2C)cc1 (stereo not given)	-2	1	51*
NCCCC[C@H]1CNC(=O)C(=O)N1CCCCC1CCCCC1	3	0	0
Cc1cc(C)cc(OCC(=O)OCC(=O)Nc2cc(C)nn2-c2ccccc2)c1	.	.	2
CC(=O)NC(C)c1cc(F)c2cccnc2c1O (stereo not given)	.	.	3
CCOC(=O)C(NC(C)=O)(N1CCOCC1)C(F)(F)F (stereo not given)	-4	49*	-1
COc1ccc(/C=N/Nc2snc(SC)c2C#N)cc1OC	52*	2	6
